This is part of a sample that, as a whole, favours compounds with a hit. Of some 83,000 tested, about 20% had one in any assay.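 96-well plates, one dose, 48 hours. Percent growth reported; active if below 10.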 Values without a mark were called inactive. Calls of active or inactive are those of the source.
Tests used:
Experiment in all cases: NCI-60 one-dose screen, 48 h (100 = growth as untreated, 0 = no growth, -100 = all killed)
Settings in all cases: 10 µM unless noted
T-47D breast = tested on: T-47D breast
BT-549 breast = tested on: BT-549 breast
MDA-MB-435 melanoma = tested on: MDA-MB-435 melanoma
SW-620 colon = tested on: SW-620 colon
MCF7 breast = tested on: MCF7 breast
HCT-116 colon = tested on: HCT-116 colon
HCC-2998 colon = tested on: HCC-2998 colon
KM12 colon = tested on: KM12 colon

Row | SMILES | growth (T-47D breast) | growth (BT-549 breast) | growth (MDA-MB-435 melanoma) | growth (SW-620 colon) | growth (MCF7 breast) | growth (HCT-116 colon) | growth (HCC-2998 colon) | growth (KM12 colon)
1 | CCCCNC(=O)Oc1ccc(/C(=C(\C)c2ccc(Cl)cc2)c2ccc(OCCN(CC)CC)cc2)cc1 | 42.2% | 80.3% | 66.4% | 79.8% | 30.1% | 51% | 80.6% | 68.2%
2 | FC(F)(F)c1cc(Nc2ccc3c(OCCCN4CCOCC4)cccc3n2)ccc1Cl | 48.1% | 62.1% | 62.7% | 1.47% (active) | 17.9% | 10.8% | 34.6% | -0.295% (active)
3 | COc1cc(C(=O)c2cnc(-c3cccc4[nH]ccc34)[nH]2)cc(OC)c1OC | 70.6% | 40.2% | -34.8% (active) | 19.7% | 22.4% | -8.06% (active) | 20.9% | 4.18% (active)
4 | C[C@H](C(=O)Nc1ccc(S(N)(=O)=O)cc1)S(=O)(=O)c1ccccc1 | 93.2% | 96.8% | 102% | 110% | 96.1% | 92.1% | 111% | 104%
5 | CSc1nc2ccc(C)cc2cc1/C=N/O | 71% | 73.2% | 91.5% | 85.6% | 86.3% | 81.1% | 96.6% | 93.7%
6 | COc1ccc(-c2[nH]c3ccc(OC)cc3c2/C=C(\C#N)S(=O)(=O)c2ccccc2)cc1 | 34.4% | 46.6% | 1.86% (active) | 32.8% | 7.23% (active) | 19.4% | -19.7% (active) | 10.8%
7 | Cc1cc(-c2cc(C)c(N)cc2C)c(C)cc1N | 90.4% | 92.3% | 6.88% (active) | 100% | 80.7% | 78.8% | 104% | 75.2%
8 | Cc1cc(C)c(-c2c(N)cc(Br)cc2Br)c(N)c1 | 54.6% | 69.6% | -25.8% (active) | 48.5% | 21.4% | 23.5% | 75.1% | 40.5%
9 | CN1CCN(c2ccc(-c3ccc4ncc(C#N)c(Nc5ccc(F)c(Cl)c5)c4c3)cc2)CC1 | 60.7% | 63.3% | 21.6% | 21.5% | 51.4% | 18.2% | 48.6% | 57.2%
10 | NC[C@@H]1O[C@H](O[C@@H]2[C@@H](CO)OC(O[C@@H]3[C@@H](O)[C@H](N)C[C@H](N)[C@H]3OC3O[C@H](CN)[C@@H](O)[C@H](O)[C@H]3N)[C@@H]2O)[C@H](N)[C@@H](O)[C@@H]1O (stereo partly specified) | 115% | 109% | 102% | 109% | 103% | 102% | 108% | 110%
11 | O=c1[nH][n+](-c2ccc(Br)cc2)no1 | 28.1% | 83.1% | 22.6% | 36.8% | 32.8% | 79% | 12.7% | 23.3%
12 | NCCNc1nc2ccccc2c2c(=O)c3cccc(F)c3sc12 | 70.7% | 98.5% | 58.5% | 17.7% | 45.1% | 15.1% | 15.5% | 34.3%
13 | CCN(CC)Cc1cc(Nc2c3ccc(Cl)cc3nc3ccc(OC)cc23)ccc1O | 67.5% | 81.4% | 60.2% | 31.7% | 17.4% | 12.8% | 43.6% | 40.6%
14 | CN(C)c1ccc(/C=N\Nc2cc(=O)[nH]c3ccc(Cl)cc23)cc1 | 81.7% | 85.5% | 105% | 86% | 81% | 88.4% | 104% | 104%
15 | COc1ccc2c(c1)nc(NNC(=O)c1cnccn1)c1cccn12 | 22.4% | 37.9% | 33.7% | 29.6% | 10.7% | 20.3% | 49.7% | 24.8%
16 | CCCCCCCCCCCCCCCCCCOc1ccccc1CC(=O)OCC[N+](CC)(CC)CC | 23.5% | 76.3% | 11% | 21.6% | 12.9% | 19.8% | 22.5% | 51.3%

Row | SMILES | growth (T-47D breast) | growth (BT-549 breast) | growth (MDA-MB-435 melanoma) | growth (SW-620 colon) | growth (MCF7 breast) | growth (HCT-116 colon) | growth (HCC-2998 colon) | growth (KM12 colon)
17 | NCCCNc1nc2ccccc2c2c(=O)c3cc(OC(F)(F)F)ccc3sc12 | -9.69% (active) | 93.1% | -79.2% (active) | -75.8% (active) | -70.1% (active) | -83.4% (active) | -88.1% (active) | -89.3% (active)
18 | C/C(=C\C(=O)c1ccc(Cl)cc1)c1ccc(Cl)cc1 | 85.8% | 103% | 102% | 99.3% | 19.4% | 101% | 82.2% | 26.2%
19 | CNC(=O)c1cc(-n2ccc3cc(NC(=O)c4ccc(N5CCOCC5)c(C(F)(F)F)c4)ccc32)ccn1 | 25.8% | 43.8% | 76.4% | 75.9% | 60.6% | 38.7% | 63.8% | 17.7%
20 | COc1ccc2sc3c(NCCCN(C)C)nc4ccccc4c3c(=O)c2c1 | 93.6% | 69.4% | -46.9% (active) | -77.2% (active) | 41.5% | -88.7% (active) | -90.8% (active) | -47.2% (active)
21 | O=c1c2cc(F)ccc2sc2c(NCCO)nc3ccccc3c12 | 93.1% | 114% | 110% | 103% | 39.4% | 105% | 116% | 105%
22 | O=c1ccn(Cc2cn(-c3c4ccccc4nc4ccccc34)nn2)c(=O)[nH]1 | 38% | 100% | 99.4% | 93% | 36.4% | 92.4% | 90.5% | 104%
23 | O=C(Cc1ccc2c(c1)OCCO2)Nc1nc2ccc(F)cc2s1 | 93.6% | 89.6% | 104% | 104% | 92.2% | 101% | 122% | 108%
24 | COc1cccc(Oc2ccccc2NC(=O)CNC(=O)c2cccc3ccccc23)c1 | 62.3% [5 µM] | 50.7% [5 µM] | -20.5% [5 µM] (active) | 22.4% [5 µM] | 20.5% [5 µM] | 3.51% [5 µM] (active) | 25.5% [5 µM] | 13.5% [5 µM]
25 | N#C/C(=C\c1ccc(F)cc1)n1nc2cccc(F)c2n1 | 33% | 60.8% | -55.4% (active) | 18.9% | 14.1% | 20.8% | 93.8% | 16.4%
26 | C/C=C(\C)C(=O)N[C@H]1[C@@H](OC(C)=O)C[C@]2(C)C3CC[C@@]4(C)C(CC[C@@H]4C(C)N(C)C)C3CCC2[C@H]1O (stereo partly specified) | 60.6% | 63.4% | 1.82% (active) | 63.9% | 61.9% | 30.7% | 69.2% | 45.6%
27 | CCN1C(=O)N(CC)C2Nn3c(s/c(=C4\C(=O)Nc5ccccc54)c3=O)=NC21 (stereo unspecified) | 45.8% | 65.3% | -51% (active) | 27.6% | 29.1% | 31.8% | 88% | 33%
28 | CN(C(=O)NCc1cccc(F)c1Cl)[C@H](COC(=O)Nc1cc2ccccc2cn1)CC(O)CO (stereo partly specified) | 89% | 43.9% | 104% | 92.2% | 98.9% | 95.4% | 110% | 104%
29 | O=C(Nc1ccc(OS(=O)(=O)c2ccc(F)cc2)cc1)c1ccc(Cl)cc1 | 78.1% | 97.4% | 117% | 108% | 92.9% | 95.5% | 106% | 103%
30 | COc1ccc(-c2c(C(=O)NS(C)(=O)=O)n(Cc3cccc(C(F)(F)F)c3)c3ccccc23)cc1 | 87.7% | 92.3% | 97.3% | 95.4% | 91.4% | 84.5% | 108% | 92.8%
31 | COc1cccc(-c2nn(-c3ccccc3)cc2-c2ccnc(N3CCOCC3)c2)c1 | 51.7% | 87.9% | 98.9% | 105% | 87% | 79.8% | 93.8% | 86.1%
32 | COc1ccc2c(c1)c(-c1nn3cc(-c4cccs4)nc3s1)cn2C | 43.6% | 101% | 87.6% | 82.3% | 60.4% | 82.8% | 98.9% | 70.4%

— PubChem BioAssay (NCI)
